High-throughput results: PubChem, National Center for Advancing Translational Sciences (NCATS)
RORgamma inh – qHTS for inhibitors of ROR gamma transcriptional activity; Nuclear receptor ROR-gamma (Mus musculus), P51450; Drosophila S2 Gal4-RORgamma UAS-luciferase reporter, 20 h; Potency, µM (top dose mostly 53.6 µM), hits mostly inhibitors; 310,000 tested, 5.4% active; AID 2551, 2010; further: nearly all actives have a fitted effect of over 60% in size
Target sequence (P51450 whole entry, looked up, the tested form may be a part): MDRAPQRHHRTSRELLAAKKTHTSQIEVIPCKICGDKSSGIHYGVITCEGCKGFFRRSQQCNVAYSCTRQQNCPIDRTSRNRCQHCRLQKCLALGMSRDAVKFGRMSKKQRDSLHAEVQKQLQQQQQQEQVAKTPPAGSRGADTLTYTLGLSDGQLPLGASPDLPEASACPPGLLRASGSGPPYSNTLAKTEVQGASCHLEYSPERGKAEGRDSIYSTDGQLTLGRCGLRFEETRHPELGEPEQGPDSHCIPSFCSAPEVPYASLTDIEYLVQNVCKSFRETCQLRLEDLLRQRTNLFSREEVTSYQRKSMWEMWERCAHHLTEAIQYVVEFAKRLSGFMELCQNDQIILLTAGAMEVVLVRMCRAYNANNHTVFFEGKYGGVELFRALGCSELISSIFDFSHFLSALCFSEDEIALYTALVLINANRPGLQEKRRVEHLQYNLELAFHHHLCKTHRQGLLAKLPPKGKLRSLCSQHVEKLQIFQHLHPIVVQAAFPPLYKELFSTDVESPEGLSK
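Drosophila S2 cells stably expressing Gal4-DBD/mouse RORγ fusion under metallothionein promoter plus UAS-luciferase; compound 1 h, then 700 uM CuSO4 induction for 20 h at ambient temperature; inhibition read as reduced luminescence.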
TDP1 cell CPT – qHTS for Inhibitors of human tyrosyl-DNA phosphodiesterase 1 (TDP1): qHTS in cells in presence of CPT; chicken DT40 Tdp1-/-;hTDP1 cells + 20 nM CPT, ATP luminescence, 48 h; Potency, µM (highest dose often 46.2 µM), usual class: inhibitors; 420,000 tested, 12% active; further: nearly all actives have a fitted effect of over 55% in size
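Chicken DT40 Tdp1-/- cells complemented with human TDP1, 400 cells/well, exposed to compounds plus 20 nM camptothecin for at least 48 h at 37 C; viability read as ATP content by CellTiter-Glo luminescence.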
ELG1 DNA repair – qHTS screen for small molecules that inhibit ELG1-dependent DNA repair in human embryonic kidney (HEK293T) cells expressing luciferase-tagged ELG1. HEK293T ELG1-luciferase reporter, luminescence, 16 h; DNA damage induced by 5-fluorouridine. Potency, µM (titrated, usually from 46.1 µM), hits mostly inhibitors. 330,000 tested, 2.3% active; further: nearly all actives have a fitted effect of over 55% in size
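Quantitative HTS, concentration-response format. 2,000 cells/well co-treated with 5-fluorouridine and compound, 16 hr in 5% CO2 at 37 °C; ONE-Glo luminescence read after 30 min.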
IL-1B inflam inh – qHTS for Inhibitors of Inflammasome Signaling: IL-1-beta AlphaLISA Primary Screen; THP-1 LPS/ATP IL-1B secretion, AlphaLISA, 16 h; stronger effect = lower value; activity change, % at 57.5 µM; 360,000 tested, 4.7% active; AID 743279, 2014; in the data active means activity change below about -50%; inconclusive means mostly about -30% to -49%
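Secreted IL-1B measured by AlphaLISA bead assay after 16 h compound exposure of THP-1 cells; compounds (final up to 57.5 uM) added 1 h before LPS (250 ng/mL) and ATP (1.25 mM) stimulation; lower signal means less secretion.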
DT40 TDP1 no CPT – qHTS for Inhibitors of human tyrosyl-DNA phosphodiesterase 1 (TDP1): qHTS in cells in absence of CPT; DT40 Tdp1-/- hTDP1 cells, no CPT, ATP luminescence, 48 h; AID 686978, 2013; Potency, µM (titrated, usually from 46.2 µM), hits mostly inhibitors; 420,000 tested, 15% active; further: nearly all actives have a fitted effect of over 55% in size
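Chicken DT40 Tdp1-/- cells stably complemented with human TDP1 were seeded at 400 cells/well with DMSO in place of 20 nM camptothecin. After compound pinning, cells grew at least 48 hr at 37 °C; viability read by CellTiter-Glo luminescence.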
VP16 counter – VP16 counterscreen qHTS for inhibitors of ROR gamma transcriptional activity | Potency, µM (doses to about 53.6 µM), most hits filed as inhibitors | 310,000 tested, 3.5% active | AID 2546, 2010 | Drosophila S2 Gal4-VP16 UAS-luciferase, luminescence, 20 h;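 further: Gal4-VP16 expression switched on by copper sulfate through the metallothionein promoter; nearly all actives have a fitted effect of over 50% in size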
Numbers stand for hits; - = inactive; ? = inconclusive; . = not tested or not shown; [ ] = dose if it differs, or a comment. In the library only some 21% were active in any assay of this set; here they are far more common. Unless noted, the call rests on the fitted dose curve; in most records, active means well fitted curve in the direction sought with a large enough effect; inconclusive means small, poorly fitted or top-dose-only effect, or another doubt; inactive means no such curve, though single readings can be large; an effect the other way counts as inactive or inconclusive.

SMILES | RORgamma inh | TDP1 cell CPT | ELG1 DNA repair | IL-1B inflam inh | DT40 TDP1 no CPT | VP16 counter
CCn1c2ccccc2c2cc(NC(=O)CNCc3ccccc3OC)ccc21 | - | 5.2µM | ? | - | 5.8µM | -
COc1ccc(-c2nc3c4ccccc4ccn3c2CC2CCCCC2)cc1OC | . | ? | . | - | 23.1µM | .
C=CC(C1=CC(=O)C(OC)=CC1=O)c1ccc(OC)cc1 (stereo not drawn) | - | 3.26µM | . | . | 2.91µM | -
N=C1/C(=C/c2cccn2Cc2ccc(F)cc2)C(=O)N=C2SC=CN12 | 10µM | - | - | - | - | -
NC(=O)c1cccc(-c2ccnc3c2CC(C(=O)NCCc2ccccc2)O3)c1 (stereo not drawn) | . | 15µM | . | - | 23µM | .
COC(=O)CNC(=O)C1(CC(C)C)C=CCN1C(C)=O (stereo not drawn) | - | . | . | . | . | -
CC1CC(C)(C)OC(C[N+]2(C)CCCCC2)O1 (stereo not drawn) | - | - | - | - | - | -
COc1ccc(Cn2c(O)c(C=Nc3ccc(C)cc3)c3ccccc3c2=O)cc1 | - | - | - | - | - | -
CC(C)C(=O)Nc1cccc(NC(=O)c2ccc(Cl)cc2Cl)c1 | - | - | - | -59 | ? | -
COc1cc(SC#N)ccc1N=Cc1c(C)[nH]n(-c2cccc3ccccc23)c1=O | ? | 10µM | ? | -76 | 10µM | ?
O=C(NC1CC1)c1ccc(-c2cnc3cccnn23)cc1 | . | ? | . | - | ? | .
O=c1c2[nH]cnc2n(-c2cccc(F)c2)c(=O)n1Cc1ccccc1 | - | - | - | - | - | -
CCC(=O)NCC(c1cccs1)S(=O)(=O)c1ccc(C)cc1 (stereo not drawn) | - | - | - | - | - | -
C(=C/c1ccccc1)/c1ccccc1 | - | . | . | . | . | -
Cc1ccc(/C=C/C(=O)OCC(=O)N(CC(C)C)c2c(N)n(Cc3ccccc3)c(=O)[nH]c2=O)o1 | . | ? | - | - | ? | .
COc1cc(OC)c(C(=O)NNC(=S)NC2CCCCC2)cc1OC | ? | - | - | - | ? | -
CCC(=O)Nc1ccc(Cl)c(NC(=O)c2ccc(Br)o2)c1 | ? | - | - | - | ? | -
Cc1cccn2c(=O)c3cc(C(=O)NCC4CCCO4)c(=N)n(CCc4ccccc4)c3nc12 (stereo not drawn) | - | 16µM | - | - | - | -
COc1ccc(-c2nc3ccc(Cl)cn3c2Cc2ccc(C)cc2)cc1OC | . | ? | . | - | ? | .
CCOC(=O)c1c(NC(=O)CCN2CCOCC2)sc(C)c1-c1ccccc1 | - | 21µM | 21µM | -78 | 23µM | -
COCCC(=O)N1CCc2ccc(NC(=O)c3ccc(C(F)(F)F)cc3)cc2C1 | - | ? | 13µM | - | ? | -
Cc1ccc(NC(=S)NC(NC(=O)C(C)(C)C)C(Cl)(Cl)Cl)c(C)c1 (stereo not drawn) | 12.6µM | ? | - | - | ? | -
O=C(c1csnn1)N1CCC2(CCCN(Cc3ccccc3)C2)CC1 | - | - | . | . | - | -
C=C1C(=O)[C@]23C[C@H]1CCC2[C@@]1(C)C(C[C@@H]3O)[C@](C)(C(=O)OC)CC[C@@H]1O (stereo partly drawn) | . | 1µM | . | -111 | 0.52µM | .
O=C(CSc1nc2c([nH]c3ccccc32)c(=O)n1-c1ccc(F)cc1)NCc1ccc(F)cc1 | . | ? | . | . | 14.6µM | .
SMILES | RORgamma inh | TDP1 cell CPT | ELG1 DNA repair | IL-1B inflam inh | DT40 TDP1 no CPT | VP16 counter
Cn1c(NCc2ccccc2Cl)nc2ccccc21 | . | - | . | ? | ? | .
CCCC(=O)N1CCN(c2nc3ccc(F)cc3s2)CC1 | . | 15µM | . | . | 12µM | .
COc1ccc(CSc2n[nH]c(C)n2)cc1[N+](=O)[O-] | -[10 µM] | - | - | - | - | -
CC(=O)c1cnn(-c2ccccc2)c1C | - | - | - | - | - | -
COC(=O)[C@H]1C[C@@H]1[C@H](NS(=O)(=O)c1ccc(-c2ccccc2)cc1)c1ccccc1 | - | . | . | . | . | -
COc1ccc(-c2nc3cc(C)c(Br)c(C)n3c2Cc2ccc(C)cc2)cc1OC | . | ? | . | - | ? | .
Cc1ccc(NC(=O)c2ccccc2)cc1C | . | - | ? | - | - | .
CC1=NC(=O)C(N=Nc2cccc(C(=O)O)c2)N1c1ccccc1 (stereo not drawn) | 5.6µM | - | ? | - | - | 8.9µM
Oc1ccc(-c2n[nH]c(C(F)(F)F)c2-c2ccccc2)c(O)c1 | 5.6µM | 1.8µM | ? | -78 | 1.6µM | 1.6µM
COc1ccc(C2/C=C\CN(C(=O)C3CCCCC3)C(C)C(=O)N2Cc2ccc(F)cc2)cc1 (stereo not drawn) | ? | . | . | . | . | -
CCOC(=O)C1(Cc2ccccc2)C(=O)N(CCCN(C)C)c2ccccc21 (stereo not drawn) | . | - | . | - | - | .
CN1CCN(NC(=S)Nc2ccc(Oc3ccccc3)cc2)CC1 | ? | - | ? | - | ? | -
CCOc1ccc(Nc2c(S(=O)(=O)c3ccc(C)cc3)cnc3cc(OC)c(OC)cc23)cc1 | . | ? | . | . | 12µM | .
CC1(C(=O)N2Cc3ccccc3C2)CCN1C(=O)C1(c2ccc(Cl)cc2)CC1 (stereo not drawn) | . | 16µM | . | - | ? | .
COCCSc1ccccc1C(=O)Nc1ccc(S(=O)(=O)N2CCOCC2)cc1 | - | - | - | - | - | -
Cc1cccc(-c2c3c(=O)n(C)c(=O)n(C)c3cn2CCO)c1 | - | - | - | - | - | -
COc1ccccc1CNCC(O)Cn1c2ccccc2c2ccccc21 (stereo not drawn) | ? | ? | ? | -61 | ? | ?
COc1ccc(C=NNC(=O)CCCC(=O)NN=Cc2ccc(OC)c(O)c2)cc1O | . | - | . | - | - | .
COc1ccc2c(c1)CCc1cnc(-n3ncc(C(=O)NC4CCOC4)c3C3CC3)nc1-2 (stereo not drawn) | . | -[9.04 µM] | . | . | ? | .
Cc1cccc(-n2ncc3c(NC4CCCC4)ncnc32)c1 | . | 21µM | . | . | - | .
CC(C)C[C@@H](CC(=O)N[C@@H](CCC(=O)O)CC(=O)O)NC(=O)[C@@H]1CCCC[C@H]1NC(=O)C[C@@H](NC(=O)C[C@H](Cc1ccccc1)NC(=O)[C@@H]1CCCC[C@H]1N)C(C)C | - | . | . | . | . | -
CCN1CCOC(=O)C1CC(=O)Nc1cc(C)ccc1OC (stereo not drawn) | . | 5.17µM | . | . | 2.59µM | .
C=CCOC(=O)N[C@H](/C(C(=O)OC)=C(\C)NCc1ccccc1)c1cccc(C(F)(F)F)c1 | - | . | . | . | . | -
O=C(C=Cc1ccc(Cl)s1)c1ccc(Cl)s1 | . | ? | . | -51 | ? | .
